“And” between values parts separate entries of the source, which are not always exact repeats. Equal entries are not always repeated. The campaign covered roughly 5,500 compounds. About 2,000 (36%) were called active. About 18% were inconclusive and are not listed. Rule as the data show it: active = normalized growth mostly below about 0.91 (no sharp cut-off); inconclusive = no clear call, values can overlap the other calls; inactive = mostly above about 0.92. This is one part of the list.
Assay: chemical genetic growth profiling, strain panel (AID 1159580);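 also: tested at 20 µM; growth read once vehicle control cultures reached saturation at 30 °C; 1 = growth at the plate median or of vehicle wells; lower values mean less growth of the strain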
Conditions: S. cerevisiae deletion strains, growth OD

Measured: normalized growth

CO[C@H]1CC(O[C@@H]2/C(C)=C/C[C@@H]3C[C@@H](C[C@]4(CC[C@H](C)[C@@H](C5CCCCC5)O4)O3)OC(=O)[C@@H]3C=C(C)/C(=N\O)[C@H]4OC/C(=C\C=C\[C@@H]2C)[C@]43O)O[C@@H](C)C1O (some centres undefined)
0.882 (inactive) and 0.512 (active): locus YJL095W, strain BCK1, stronger effect = lower value
inactive: locus YAL013W, strain DEP1, stronger effect = lower value 0.956 | locus YAL021C, strain ccr4, stronger effect = lower value 1.09 | locus YAL026C, strain drs2, stronger effect = lower value 1.02 | locus YAL030W, strain snc1, stronger effect = lower value 1.02 | locus YBL061C, strain skt5, stronger effect = lower value 0.989 | locus YBR009C, strain hhf1, stronger effect = lower value 1.03 | locus YBR021W, strain FUR4, stronger effect = lower value 0.952 | locus YBR023C, strain chs3, stronger effect = lower value 0.991 | locus YBR171W, strain sec66, stronger effect = lower value 0.988 | locus YBR229C, strain ROT2, stronger effect = lower value 0.992 | locus YBR279W, strain paf1, stronger effect = lower value 1.01 | locus YCL011C, strain gbp2, stronger effect = lower value 1 | locus YCL016C, strain dcc1, stronger effect = lower value 1.01 | locus YCL029C, strain bik1, stronger effect = lower value 0.984 | locus YCL061C, strain MRC1, stronger effect = lower value 1.02 | locus YCL069W, strain vba3, stronger effect = lower value 1.02 | locus YCR088W, strain abp1, stronger effect = lower value 1.02 | locus YDL005C, strain med2, stronger effect = lower value 1.02 | locus YDL035C, strain GPR1, stronger effect = lower value 0.949 | locus YDL040C, strain nat1, stronger effect = lower value 1.02 | locus YDL074C, strain BRE1, stronger effect = lower value 0.979 | locus YDL101C, strain DUN1, stronger effect = lower value 0.979 | locus YDL134C, strain PPH21, stronger effect = lower value 0.96 | locus YDL192W, strain arf1, stronger effect = lower value 0.989 | locus YDR001C, strain nth1, stronger effect = lower value 1.01 | locus YDR069C, strain doa4, stronger effect = lower value 1 | locus YDR101C, strain arx1, stronger effect = lower value 0.998 | locus YDR150W, strain NUM1, stronger effect = lower value 0.984 | locus YDR162C, strain NBP2, stronger effect = lower value 0.928 | locus YDR195W, strain ref2 0.883 | locus YDR297W, strain sur2, stronger effect = lower value 1.02 | locus YDR318W, strain mcm21, stronger effect = lower value 0.992 | locus YDR334W, strain swr1, stronger effect = lower value 1.02 | locus YDR335W, strain msn5, stronger effect = lower value 0.982 | locus YDR388W, stronger effect = lower value 0.991 | locus YDR392W, strain spt3, stronger effect = lower value 0.979 | locus YDR502C, strain sam2, stronger effect = lower value 0.983 | locus YEL003W, strain gim4, stronger effect = lower value 1.01 | locus YEL037C, strain rad23, stronger effect = lower value 1.02 | locus YEL061C, strain CIN8 (second series), stronger effect = lower value 1.02 | locus YEL061C, strain CIN8, stronger effect = lower value 0.987 | locus YER015W, strain faa2, stronger effect = lower value 0.997 | locus YER016W, strain bim1, stronger effect = lower value 0.989 | locus YER110C, stronger effect = lower value 0.994 | locus YER111C, strain swi4, stronger effect = lower value 1.02 | locus YER155C, strain BEM2 (second series), stronger effect = lower value 1 | locus YER155C, strain BEM2, stronger effect = lower value 1.02 | locus YER167W, strain BCK2, stronger effect = lower value 0.994 | locus YFR010W, strain ubp6, stronger effect = lower value 1.02 | locus YGL078C, strain dbp3, stronger effect = lower value 0.975 | locus YGL086W, strain mad1, stronger effect = lower value 1.01 | locus YGL167C, strain pmr1, stronger effect = lower value 1.01 | locus YGL173C, strain kem1, stronger effect = lower value 1.02 | locus YGL227W, strain vid30, stronger effect = lower value 1.03 | locus YGL240W, strain doc1, stronger effect = lower value 1.1 | locus YGL248W, strain PDE1, stronger effect = lower value 1 | locus YGL253W, strain hxk2, stronger effect = lower value 1.01 | locus YGR135W, strain pre9, stronger effect = lower value 0.974 | locus YGR252W, strain gcn5, stronger effect = lower value 1.06 | locus YHR013C, strain ard1, stronger effect = lower value 0.861 | locus YHR027C, strain rpn1, stronger effect = lower value 0.994 | locus YHR079C, strain IRE1 (second series), stronger effect = lower value 0.988 | locus YHR094C, strain hxt1, stronger effect = lower value 1 | locus YHR129C, strain ARP1, stronger effect = lower value 0.99 | locus YHR142W, strain chs7, stronger effect = lower value 1.01 | locus YHR200W, strain rpn10, stronger effect = lower value 0.988 | locus YIL066C, strain RNR3, stronger effect = lower value 0.984 | locus YIL073C, strain SPO22, stronger effect = lower value 0.801 | locus YIL125W, strain kgd1, stronger effect = lower value 0.992 | locus YIR030C, strain dcg1, stronger effect = lower value 1 | locus YJL092W, strain hpr5, stronger effect = lower value 1.02 | locus YJL095W, strain BCK1 (second series), stronger effect = lower value 1.02 | locus YJL115W, strain asf1, stronger effect = lower value 1.04 | locus YJL129C, strain trk1, stronger effect = lower value 0.901 | locus YJL134W, strain LCB3, stronger effect = lower value 0.984 | locus YJL154C, strain vps35, stronger effect = lower value 1.02 | locus YJL164C, strain tpk1, stronger effect = lower value 1.01 | locus YJL166W, strain qcr8, stronger effect = lower value 1.02 | locus YJL168C, strain set2, stronger effect = lower value 0.997 | locus YJL187C, strain SWE1 (second series), stronger effect = lower value 0.99 | locus YJL187C, strain SWE1, stronger effect = lower value 1.01 | locus YJR043C, strain POL32, stronger effect = lower value 0.977
0.993 (inactive) and 0.435 (active): locus YHR030C, strain SLT2, stronger effect = lower value
active: locus YBR231C, strain swc5, stronger effect = lower value 0.877 | locus YDL185W, strain tfp1, stronger effect = lower value 0.0713 | locus YDR137W, strain rgp1, stronger effect = lower value 0.39 | locus YDR159W, strain sac3, stronger effect = lower value 0.756 | locus YHR079C, strain IRE1, stronger effect = lower value 0.831
